Screening data (PubChem BioAssay)
Pf Dd2 growth: Plasmodium falciparum Dd2 growth inhibition | P. falciparum Dd2 growth, SYBR Green, 72 h | Potency, µM (doses to about 28.9 µM), hits mostly inhibitors | 4.3% of 120,000 active; active = well fitted inhibition curve with a large enough effect; also: nearly all actives have a fitted effect of over 65% in size
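Infected erythrocytes (Dd2, 0.3% parasitemia, 2.5% hematocrit final) are added to compound in RPMI-1640/Albumax II medium, grown 72 h at 37C in low oxygen, then lysed with saponin/Triton-X containing SYBR Green and read by fluorescence.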
Numbers stand for hits; [ ] = remark or other dose. Shown is part of a subset that was picked to be rich in hits.

Results for CN(C)C(=O)c1ccc2c(c1)n(Cc1ccc(F)cc1)c(=O)c1ccnn12 ?
Pf Dd2 growth: 10µM

Results for COc1ccc(C)cc1NC(=O)c1ccc2c(SCC(=O)O)c3c(nc2c1)CCCC3 ?
Pf Dd2 growth: inactive

How did O=C(C1CCC1)N1[C@H]2CC[C@@H]1c1cnc(-c3ccc(F)cc3)nc1C2 do in these assays?
Pf Dd2 growth: 13µM

Results for O=S(=O)(c1cccc(Cl)c1)n1c(/C=C/c2ccccc2Cl)nc2ccccc21 ?
Pf Dd2 growth: inactive

What do the screens show for `CCn1cc(C(=O)N2C[C@H](c3cccc(OC)c3)[C@@H]3[C@H]2C2CCN3CC2)cn1`?
Pf Dd2 growth: inactive

Results for COc1ccc(F)cc1S(=O)(=O)N1CCCN(C(=O)C2CC2)c2ccccc21 ?
Pf Dd2 growth: inactive

What do the screens show for `O=C(c1cccnc1)N1CCC(Oc2ccccc2)C1` (centres undefined)?
Pf Dd2 growth: inactive

Results for COC(=O)c1ccccc1C(=O)N1CCCC(N2CCN(c3ccc(F)cc3)CC2)C1 (centres undefined) ?
Pf Dd2 growth: inactive

How did COc1ccc(CC(=O)NCC(c2ccc(Cl)cc2)N2CCOCC2)cc1 (centres undefined) do in these assays?
Pf Dd2 growth: inactive[0.594 µM]

How did O=C1NCCOCCN(C(=O)c2ccncc2)[C@H]2CCC[C@@H]12 do in these assays?
Pf Dd2 growth: inactive

What do the screens show for `Cc1ccc(C(=O)NC[C@H]2C[C@@H]3CCN2C[C@@H]3c2cc(-c3ccc(F)cc3)nn2C)cc1`?
Pf Dd2 growth: inactive

What do the screens show for `CNC(=O)N1CCC(C2CCN(C(=O)c3ccc4ncccc4c3)C2)CC1` (centres undefined)?
Pf Dd2 growth: inactive

How did CCOc1ccccc1NC(=O)Nc1cc2c(cc1N1CCCCC1)n(CC)c(=O)n2CC do in these assays?
Pf Dd2 growth: 11.2µM

What do the screens show for `CCC(CC)c1cc([C@H]2CN3CC[C@H]2C[C@@H]3CNC(=O)COc2ccccc2)nc(-c2ccncc2)n1`?
Pf Dd2 growth: 0.45µM

How did COc1cc2c(cc1Oc1ccccc1)NC(=O)C21CCN(c2ncccn2)CC1 do in these assays?
Pf Dd2 growth: inactive

How did Cn1nc(C(=O)N2CCCC(CN3CCCC3)CC2)c2ccccc21 (centres undefined) do in these assays?
Pf Dd2 growth: 3.16µM

What do the screens show for `O=C(COc1ccc(-c2nnc3n2CCCC3)cc1)Nc1ccc(F)cc1`?
Pf Dd2 growth: 5.62µM

What do the screens show for `COc1ccc(-c2cnc3[nH]cc(CC(=O)Nc4ccc(OC)nc4)c3c2)cc1`?
Pf Dd2 growth: 11.2µM

Results for CCOC(=O)C1(Cc2ccccc2C)CCCN(C(=O)c2cc[n+]([O-])cc2)C1 (centres undefined) ?
Pf Dd2 growth: inactive

How did COc1cccc([S+](=O)([O-])N2CCC(N3CCOC3=O)CC2)c1 do in these assays?
Pf Dd2 growth: inactive

Results for CCC(C)NC(=O)CC1Sc2ncccc2N(CC(C)C)C1=O (centres undefined) ?
Pf Dd2 growth: inactive

What do the screens show for `CCc1cccc(OCC(=O)Nc2ccc(S(=O)(=O)Nc3ncccn3)cc2)c1`?
Pf Dd2 growth: inactive

How did COC(=O)c1cccc(C(=O)N2CCC(Cc3nc(-c4cnccn4)no3)CC2)c1 do in these assays?
Pf Dd2 growth: inactive

Results for Cc1noc(C)c1CC(=O)NCCc1noc(-c2ccncc2)n1 ?
Pf Dd2 growth: inactive

How did CCc1ncc(C(=O)NC(c2ccc(C)cc2)c2cccs2)cn1 (centres undefined) do in these assays?
Pf Dd2 growth: 10µM

What do the screens show for `COCc1noc([C@@H]2CN(Cc3ccoc3)C[C@H]2COC)n1`?
Pf Dd2 growth: inactive

Results for CCCN1CCN(C(=O)c2ccc3c(c2)n(CC)c(=O)c2ccnn23)CC1 ?
Pf Dd2 growth: inactive

What do the screens show for `CCOc1ccc(CN(CCc2ccc3c(c2)OCO3)Cc2cccc(OC)c2)cc1`?
Pf Dd2 growth: inactive

What do the screens show for `CCc1ccc(C(=O)c2cn(Cc3ccc(F)cc3)c3cc(OC)c(OC)cc3c2=O)cc1`?
Pf Dd2 growth: 11µM

How did COCCN1CCC2(CCC1=O)CN(Cc1cccc(Cl)c1)CCN2C (centres undefined) do in these assays?
Pf Dd2 growth: inactive

How did O=C(Cc1c[nH]c2ncc(-c3cccc(Cl)c3)cc12)NCc1cccnc1 do in these assays?
Pf Dd2 growth: 4.47µM

Results for COc1cc2c(cc1OCc1ccccc1)N(C(=O)Cc1ccc3c(c1)OCO3)CC21CCN(C)CC1 ?
Pf Dd2 growth: inactive

What do the screens show for `N#Cc1cccc(-c2ccnc(N[C@H]3CO[C@H]4[C@@H]3OC[C@@H]4NC(=O)c3cccs3)n2)c1`?
Pf Dd2 growth: inactive

How did COc1ccc(C(CNC(=O)COc2cc(C)cc(C)c2)N2CCCCC2)cc1 (centres undefined) do in these assays?
Pf Dd2 growth: inactive

How did CCOc1ccc(Nc2nc(-c3cccc(Cl)c3)c3c(n2)-c2ccccc2OC3)cc1 do in these assays?
Pf Dd2 growth: 10µM

What do the screens show for `CC(C)c1ccc(NC(=O)OC[C@H]2C[C@@H]3CCN2C[C@@H]3c2cc(C3CCCCC3)nn2C)cc1`?
Pf Dd2 growth: inactive

What do the screens show for `Cc1ccc(C2Cn3nnc(-c4nc(C5CCCCC5)no4)c3CO2)c(C)c1` (centres undefined)?
Pf Dd2 growth: inactive

How did Cn1cnc(C(=O)N2CC3CC(C2)[C@H]2CCCC(=O)N2C3)c1 (some centres undefined) do in these assays?
Pf Dd2 growth: inactive

How did O=c1[nH]c(C2CCCN(S(=O)(=O)c3ccccc3Cl)C2)nc2c1nnn2Cc1ccc(OC(F)(F)F)cc1 (centres undefined) do in these assays?
Pf Dd2 growth: inactive

What do the screens show for `COc1ccc(S(=O)(=O)N2C[C@@H](F)C[C@H]2C(=O)N2CCOCC2)cc1OC`?
Pf Dd2 growth: inactive

Results for COc1ccc(CC(=O)N2CCC(Cc3nc(-c4ccc(OC)cc4)no3)CC2)cc1 ?
Pf Dd2 growth: inactive

How did CC(Cc1cnccn1)NC(=O)c1ccc2nc(-c3ccc(F)cc3)cn2c1 (centres undefined) do in these assays?
Pf Dd2 growth: inactive

How did COc1ccc(C(CNC(=O)c2oc3ccccc3c2C)N2CCCCC2)cc1 (centres undefined) do in these assays?
Pf Dd2 growth: inactive

Results for Cc1nn(CCO)cc1CN1CCC2(CC1)C(C(=O)O)CC(=O)N2C (centres undefined) ?
Pf Dd2 growth: inactive

How did COc1ccccc1CN1CCOc2cc([S+](=O)([O-])N(C)C)ccc2C1 do in these assays?
Pf Dd2 growth: inactive

What do the screens show for `COc1cccc(NC(=O)N[C@H]2[C@H](O)[C@@H](N3CCC(Cc4ccccc4)CC3)[C@@H]3OC[C@H]2O3)c1`?
Pf Dd2 growth: inactive

How did COC(=O)[C@@H]1Cc2ncn(Cc3ccccc3)c2CN1S(=O)(=O)Cc1ccccc1 do in these assays?
Pf Dd2 growth: 11.2µM
